Screens from PubChem.
Sfp PPTase inh: qHTS Assay for Inhibitors of Bacillus subtilis Sfp phosphopantetheinyl transferase (PPTase). 4'-phosphopantetheinyl transferase ffp (Bacillus subtilis), Q9F4F7. Biochemical Sfp PPTase activity, qHTS. Potency, µM, for inactives: largest response in the series, negative = inhibition, actives largely listed as inhibitors. 310,000 tested, 3.5% active. AID 1490, 2009;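 also: the enzyme is Sfp with the accession as filed and its product quenches rhodamine fluorescence; potency is read from the fitted curve at half-maximal effect; 0% = enzyme reaction without inhibitor and -100% = no enzyme wells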
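Buffer: 50 mM Hepes-Na pH 7.6, 10 mM MgCl2, 0.01% Nonidet P-40, 0.01% BSA. Enzyme 15 nM, pre-exposed to compound 15 min; substrates then added and fluorescence change tracked over 30 min.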
TCR activator: Activators of T cell receptors: qHTS campaign. primary human leukocytes, anti-CD3, IL-2 HTRF, 48 h. Potency, µM (doses to about 9.22 µM), for the others: top-dose activation of IL-2 secretion, usual class: activators. 330,000 tested, under 10 active. AID 504894, 2011; also: % of control where 0% means no effect
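IL-2 produced over 48 hr by a-CD3 bead-stimulated primary human leukocytes exposed to compounds was detected with a homogeneous time-resolved FRET immunoassay, 665nm acceptor signal after 320nm excitation.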
uPA generation: qHTS for Inhibitors of Cell Surface uPA Generation. 330,000 tested, 0.31% active. Potency, µM (doses to about 38.3 µM), for inactives: top-dose activity change, negative = inhibition, actives largely listed as inhibitors. cell surface uPA generation assay, qHTS. AID 540303, 2011; active = well fitted inhibition curve with a large enough effect; inconclusive = small, poorly fitted or top-dose-only effect; inactive = no such curve, though single readings can be large or run the other way; tested in mouse RAW 264.7 cells; also: potency is read from the fitted curve at half-maximal effect; % is scaled to controls: 0 for no effect and ±100 for the full control effect; nearly all actives have a fitted effect of over 55% in size
ClpP mod: qHTS Assay for Activators of ClpP. ATP-dependent Clp protease proteolytic subunit (Bacillus subtilis (strain 168)), P80244. purified B. subtilis ClpP, FRET peptide cleavage, 20 min. Potency, µM (titrated, usually from 57.5 µM), inactives show at the top dose activity change, negative = active. 340,000 tested, 1.9% active. AID 651965, 2013; active = well fitted falling curve with a large enough effect; inconclusive = small, poorly fitted or top-dose-only effect; inactive = no such curve, though single readings can be large or run the other way; also: potency is read from the fitted curve at half-maximal effect; the source files actives as falling curves though it sought activators and does not explain the sign; nearly all actives have a fitted effect of over 65% in size
Target sequence (P80244 whole entry, looked up): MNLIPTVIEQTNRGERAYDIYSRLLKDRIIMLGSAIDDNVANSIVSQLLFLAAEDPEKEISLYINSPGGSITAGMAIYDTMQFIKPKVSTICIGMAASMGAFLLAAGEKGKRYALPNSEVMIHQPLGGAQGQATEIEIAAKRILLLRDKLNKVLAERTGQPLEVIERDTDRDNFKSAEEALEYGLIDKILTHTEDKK
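Buffer: 100 mM Tris/HCl pH8, 100 mM KCl, 0.05% low protease BSA, 2.5% glycerol, 0.01% Tween-20. ClpP 10 microg/mL final; 20 min RT; delta FRET normalized to ADEP and DMSO controls.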
* = called active by the depositor; [ ] = remark or other dose. An excerpt weighted towards active compounds, which were near 4.2% of everything screened. Unless noted, calls follow the shape of the dose curve; as a rule, active = well fitted curve in the direction sought with a large enough effect; inconclusive = small, poorly fitted or top-dose-only effect, or another doubt; inactive = no such curve, though single readings can be large; an effect the other way counts as inactive or inconclusive.

Results for CC1OC(OC2C(O)CC(OC3C(O)CC(OC4CCC5(C)C(CCC6C5CCC5(C)C(C7=CC(=O)OC7)CCC65O)C4)OC3C)OC2C)CC(O)C1O (stereo unspecified) ?
Sfp PPTase inh: 24%

What do the screens show for `CCOc1ccccc1-n1c(O)c(C=NCCCN(CC)CC)c(=O)[nH]c1=O`?
Sfp PPTase inh: 5%; TCR activator: 5%; uPA generation: 1%; ClpP mod: 32µM*

Results for CC1=C/C(=C(/c2cc(C)c(O)c(Br)c2)c2ccccc2S(=O)(=O)O)C=C(Br)C1=O ?
Sfp PPTase inh: -21%; TCR activator: 18%; uPA generation: -5%

Results for COC(=O)c1c(N)n(Cc2ccc(OC)cc2)c2nc3ccccc3nc12 ?
Sfp PPTase inh: -5%; TCR activator: -4%; uPA generation: -2%; ClpP mod: 10µM*

Results for CCc1ccc(C(=O)NN(C(=O)c2cc(C)cc(C)c2)C(C)(C)C)cc1 ?
Sfp PPTase inh: 22%

How did CCN1CCN(C(=O)COc2ccc3c(c2)C(=O)CC2(CCN(C(C)=O)CC2)O3)CC1 do in these assays?
Sfp PPTase inh: -9%; TCR activator: 0%; uPA generation: 1%; ClpP mod: 32µM*

What do the screens show for `CCOc1cc(-c2ccc(N)c(OCC)c2)ccc1N`?
Sfp PPTase inh: -27%; TCR activator: -6%; uPA generation: 5%; ClpP mod: 32µM*

Results for O=Cc1cc(OCc2ccccc2)ccc1[B-](F)(F)F ?
TCR activator: -2%; uPA generation: inconclusive; ClpP mod: inconclusive

How did Nc1c(C(=O)NCc2ccco2)c2nc3ccccc3nc2n1CCN1CCCCC1 do in these assays?
Sfp PPTase inh: -16%; TCR activator: 0%; uPA generation: inconclusive; ClpP mod: -20%

Results for COCCN=c1scc(-c2cccs2)n1/N=C/c1ccc(O)c(O)c1O ?
Sfp PPTase inh: 7.1µM*; TCR activator: 2%[46.1 µM]; uPA generation: inconclusive; ClpP mod: -2%

Results for CCOC(=O)c1c(NS(=O)(=O)c2ccccc2)n(CCCOC)c2nc3ccccc3nc12 ?
Sfp PPTase inh: 11%; TCR activator: -3%[46.1 µM]; uPA generation: -1%; ClpP mod: 28µM*

How did Cc1cccc(NC(=O)Cn2cc(C(=O)C3CC3)c3ccccc32)c1C do in these assays?
Sfp PPTase inh: inconclusive; TCR activator: 0%; uPA generation: 2%

What do the screens show for `COc1ccc(OC)c(-n2c(O)c(C=Nc3c(C)n(C)n(-c4ccccc4)c3=O)c(=O)[nH]c2=S)c1`?
Sfp PPTase inh: 45µM*; TCR activator: 5%; uPA generation: 0%

How did O=C1C=CC[C@@H]2[C@H]3CCCN4CCC[C@@H](CN12)[C@@H]34 do in these assays?
Sfp PPTase inh: -7%

How did CCC1C2CC3C4N(C)c5ccccc5[C@]45CC(C2C5O)N3C1O (stereo partly specified) do in these assays?
Sfp PPTase inh: 10%

How did Cc1ccc(/C=C2/C(=O)NC(=O)N(CCc3ccc(F)cc3)C2=O)s1 do in these assays?
Sfp PPTase inh: 7%; TCR activator: -2%[46.1 µM]; uPA generation: -1%; ClpP mod: -6%

What do the screens show for `CCn1c(-c2nn(-c3ccccc3)ccc2=O)n[nH]c1=S`?
Sfp PPTase inh: 56µM*; TCR activator: -4%; uPA generation: -3%

Results for CCN1C[C@@]2(COC(=O)c3ccccc3N3C(=O)CC(C)C3=O)CC[C@H](OC)[C@]34C5C[C@@H]6[C@@H](OC)C[C@@](O)(C5[C@H]6OC)[C@@](O)(C13)[C@@H](OC)C24 (stereo partly specified) ?
Sfp PPTase inh: 16%

Results for CCCCCCCSc1cc(OC)c(CCN(C)C)cc1OC ?
Sfp PPTase inh: 14µM*; TCR activator: 2%; uPA generation: 19%; ClpP mod: 0%

Results for O=C(NC(=S)Nc1cc([N+](=O)[O-])ccc1O)c1cccnc1 ?
Sfp PPTase inh: -63%; TCR activator: -6%; uPA generation: inconclusive; ClpP mod: 1%

Results for Cc1cccc(N2C(=O)NC(=O)/C(=C/c3ccc([N+](=O)[O-])o3)C2=O)c1 ?
Sfp PPTase inh: 13µM*; TCR activator: -2%[46.1 µM]; uPA generation: 1%; ClpP mod: -3%
